PI5P4K alpha inh: inhibitors of human PI5P4K alpha. PI5P4Kalpha enzyme, ADP-Glo luminescence, 60 min; active compounds read low. max response, %. 1.2% of 330,000 active. AID 652105; active = max response of -50% or lower; inconclusive = between -30% and -50%; inactive = -30% or higher; also: value at the top dose of about 77 µM
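Luminescence from ADP-Glo served as readout of PI5P4Kalpha activity in a qHTS format. Reaction: enzyme, substrate, compound, ATP at 5 microM final, 60 min at RT.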
HP1b binding inh: HP1-beta chromodomain-methylated histone interaction inhibition; P83916; AlphaScreen HP1-beta / biotin-H3K9me3 peptide binding; Potency, µM (titrated, usually from 114 µM), hits mostly inhibitors; 0.56% of 390,000 active; also: nearly all actives have a fitted effect of over 70% in size
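AlphaScreen: HP1-beta (50 nM) preformed 30 min with biotin-H3(1-18)K9me3 peptide (50 nM) in PBS pH 7.4, 0.01% Tween-20. Compound added for 30 min at RT, then streptavidin donor/nickel chelate acceptor beads (10 ug/mL) for 30 min.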
JMJD2A Tudor: JMJD2A Tudor domain (human) inhibition; O75164; AlphaScreen JMJD2A-Tudor / H3K4me3 peptide binding; Potency, µM (doses to about 114 µM), actives largely listed as inhibitors; 4.4% of 390,000 active; AID 504339; also: nearly all actives have a fitted effect of over 50% in size
G9a inh: blocks human histone lysine methyltransferase G9a. G9a H3K9 monomethylation, AlphaScreen, 2 h. Potency, µM (series often up to 102 µM), usual class: inhibitors. AID 504332. 8.8% of 350,000 active; also: nearly all actives have a fitted effect of over 75% in size
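Quantitative HTS format: methyltransferase activity on a biotin-tagged H3K9 peptide is measured by AlphaScreen, using a rabbit anti-monomethyl-H3K9 antibody with streptavidin donor and anti-IgG acceptor beads. Final levels are 20 nM enzyme, 500 nM peptide, 20 uM SAM; 2 h RT.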
BAZ2B block: inhibitors of human BAZ2B bromodomain; Potency, µM (series often up to 114 µM), most hits filed as inhibitors; AlphaScreen BAZ2B-H3K14Ac peptide displacement; 4.4% of 360,000 active; also: nearly all actives have a fitted effect of over 60% in size
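AlphaScreen luminescence quantifies BAZ2B engagement of H3K14Ac peptide; the protein and biotinylated peptide are both at 50 nM final, buffer PBS pH 7.4 with 0.01% Tween-20, all steps at room temperature.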
PLK1 PBD inh: PLK1 (human) polo-box domain binding inhibition. 2.8% of 360,000 active. Potency, µM, actives largely listed as inhibitors. P53350. Plk1 PBD binding of FITC phosphopeptide, fluorescence polarization; also: series mostly up to about 57 µM; nearly all actives have a fitted effect of over 65% in size
Numbers stand for hits; n = inactive; u = inconclusive; x = not tested or not shown; [ ] = dose if it differs, or a comment. The list is not random: actives were taken first. Their share in the collection is about 12%. Unless noted, calls follow the shape of the dose curve; as a rule, active = well fitted curve in the direction sought with a large enough effect; inconclusive = small, poorly fitted or top-dose-only effect, or another doubt; inactive = no such curve, though single readings can be large; an effect the other way counts as inactive or inconclusive.

SMILES	PI5P4K alpha inh	HP1b binding inh	JMJD2A Tudor	G9a inh	BAZ2B block	PLK1 PBD inh
Cc1ccc(C)c(N2N=C(C(=O)OCc3nnc(-c4ccccc4Br)o3)CCC2=O)c1	n	x	x	x	x	n
Cc1cccc(N2CCN(C(=O)C3CCN(S(=O)(=O)c4c(C)noc4/C=C/c4ccccc4F)CC3)CC2C)c1 (stereo not drawn)	x	n	n	n	n	x
CC1(C)CC(=O)c2sc(NS(=O)(=O)Cc3ccccc3)nc2C1	x	n	n	11µM	n	24µM
CC(=O)Nc1cc2c(=O)n(Cc3ccccc3)c(C)nc2cc1N1CCOCC1	n	n	n	50.1µM	u	n
CCCNC(=O)c1nc(C)n(-c2ccc([N+](=O)[O-])cc2)n1	n	n	u	n	n	27µM
COC(=O)c1ccc(OC(=O)c2ccccc2F)cc1	x	x	x	n	n	x
FC(F)(F)c1cc(CN2CC3(CCNCC3)C2)cc(C(F)(F)F)c1	x	x	x	n[12.7 µM]	x	x
Cc1ccnc(N/N=C/c2ccco2)n1	x	n	u	n	n	n
Cc1ccccc1C(=O)Nc1nnc2n1CCS2	x	n	u	8.9µM	u	x
Cc1[nH]c(=O)[nH]c1C(=O)CCCCC(=O)OCC(=O)Nc1ccccn1	n	n	0.79µM	1.6µM	0.89µM	n
COc1cc(/C=C2\SC(=S)N(NS(=O)(=O)c3ccccc3)C2=O)cc(OC)c1OC	n	n	u	u	u	n
Cc1ccc(NC(=O)C2CCCN2S(=O)(=O)c2ccc3nc(-c4ccccc4)[nH]c3c2)cc1C (stereo not drawn)	x	n	n	n	79µM	x
O=c1/c(=C\c2ccc3c(c2)OCO3)sc2n1CCCN=2	n	n	n	n	n	n
O=C(c1ccncc1)N1CCC2(CC1)CCN(c1ccccn1)CC2	x	x	x	n[12.7 µM]	x	x
COC(=O)c1ccccc1C(=O)N1CCCC(CCC(=O)NCc2ccc(F)c(F)c2)C1 (stereo not drawn)	n	n	n	5.62µM	n	n
COc1cccc(Cn2ncc3c4sc(B(O)O)cc4n(C)c3c2=O)c1	x	x	x	n[12.7 µM]	n	x
CC(=O)Nc1ccc(S(=O)(=O)c2ccnc3cc(Cl)ccc23)cc1	n	x	x	x	x	n
CNc1ncnc2ccc(-c3cccc(OC)c3)cc12	x	x	x	n[0.501 µM]	x	x
CCc1cccc(-n2nnc(-c3nc(-c4cccs4)no3)c2N)c1	x	n	n	n	n	x
COc1ccc(NC(=O)CSc2nc(-c3ccccc3)nc3c2Cc2c(CO)cnc(C)c2O3)cc1Cl	x	n	n	n	u	x
CC1CCCCN1c1nnc(NC(=O)Nc2ccccc2F)s1 (stereo not drawn)	x	n	n	u	n	x
COc1ccc(S(=O)(=O)N2CCN(C3CC4CCC3C4)CC2)cc1 (stereo not drawn)	n	n	3.2µM	22µM	n	u
S=c1[nH]nc(-c2ccccn2)n1/N=C/c1ccc(-c2ccccc2Cl)o1	n	u	28µM	1.1µM	25µM	u
COC1(c2ccccc2)NC(=S)NN=C1c1ccccc1 (stereo not drawn)	n	n	n	u	n	n
CC(C)(C)N1C(=O)c2ccccc2NC(=O)C1C(=O)Nc1ccc2c(c1)OCCO2 (stereo not drawn)	n	x	x	x	x	n
SMILES	PI5P4K alpha inh	HP1b binding inh	JMJD2A Tudor	G9a inh	BAZ2B block	PLK1 PBD inh
CCn1cnc2c1c(=O)[nH]c(=O)n2Cc1ccccc1	n	n	n	n	n	n
Cc1ccc(C)c(CN2CCN(c3ncccn3)CC2)c1	n	u	20µM	x	u	n
CC(=O)Cn1cnc2c(sc3nc(C)cc(C)c32)c1=O	n	n	n	n	n	n
CCCC(=O)Nc1ccc(NC(=O)c2ccccn2)cn1	n	n	3.2µM	u	n	n
Cn1ncc(S(=O)(=O)Cc2ccccc2)c(Cl)c1=O	n	n	n	x	u	3.36µM
CCCSc1nc(-c2ccccc2)[nH]c1S(=O)(=O)c1ccc(C)cc1	x	n	n	13µM	n	x
CCOC(=O)Cc1ccc(Nc2nc(NCc3ccccc3)nc3ccsc23)cc1	n	x	x	x	x	n
CS(=O)(=O)N1CCCCC1CCN1CCCCC1 (stereo not drawn)	n	n	n	x	x	n

From PubChem
